Laboratory results published in PubChem BioAssay AID2796 (The Scripps Research Institute Molecular Screening Center, 2010).
Hit rate of the full screen: of about 320,000 compounds, about 8,000 (2.5%) were called active. Many of the other results were omitted from the sample, so actives are more common in it than they were. Unmarked numbers belong to inactive results. No stated cut-off is given here; in the data, active means activation above about 47%; inactive means the rest.

What follows are compounds tested against Aryl hydrocarbon receptor (Homo sapiens) (UniProt P35869) (assay: AHR activators, primary screen, cell-based, luminescence, luciferase reporter, human (AID 2796;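 further: 0% = vehicle wells and 100% = reference agonist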)). Settings: AHR-responsive luciferase reporter cells, at 5 µM, hits give high values.
Aryl hydrocarbon receptor (Homo sapiens), sequence (P35869 whole entry, looked up): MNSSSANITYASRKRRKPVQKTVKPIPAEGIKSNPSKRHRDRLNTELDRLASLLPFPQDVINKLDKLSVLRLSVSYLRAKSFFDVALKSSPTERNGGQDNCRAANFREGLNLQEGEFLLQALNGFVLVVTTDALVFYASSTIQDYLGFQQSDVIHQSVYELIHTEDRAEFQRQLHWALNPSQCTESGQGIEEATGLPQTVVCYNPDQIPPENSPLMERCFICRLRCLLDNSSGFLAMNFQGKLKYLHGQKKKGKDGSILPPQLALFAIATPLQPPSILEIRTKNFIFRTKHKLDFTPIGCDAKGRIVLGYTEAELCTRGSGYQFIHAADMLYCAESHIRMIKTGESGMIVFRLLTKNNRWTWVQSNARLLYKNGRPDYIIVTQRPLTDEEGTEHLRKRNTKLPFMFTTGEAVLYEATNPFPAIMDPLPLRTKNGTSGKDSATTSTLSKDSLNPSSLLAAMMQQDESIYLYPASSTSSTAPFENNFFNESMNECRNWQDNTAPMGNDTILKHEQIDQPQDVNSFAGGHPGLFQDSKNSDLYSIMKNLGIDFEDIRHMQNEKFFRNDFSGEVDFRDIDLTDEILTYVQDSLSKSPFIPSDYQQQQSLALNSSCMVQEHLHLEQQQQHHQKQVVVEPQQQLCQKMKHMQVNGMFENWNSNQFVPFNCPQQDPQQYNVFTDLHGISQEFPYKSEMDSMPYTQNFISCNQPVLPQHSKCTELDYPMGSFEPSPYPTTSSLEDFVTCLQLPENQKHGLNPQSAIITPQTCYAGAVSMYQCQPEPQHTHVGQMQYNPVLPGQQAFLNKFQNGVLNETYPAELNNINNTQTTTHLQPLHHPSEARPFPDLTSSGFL

| Structure (SMILES) | activation |
| --- | --- |
| Fc1ccccc1OCCSc1nc2ccccc2o1 | -9.22% |
| O=C(COC(=O)c1cccc(Cl)c1)NC1CCCCCCC1 | 0.68% |
| COC(=O)C1=CO[C@@H](O[C@@H]2O[C@H](CO)[C@@H](O)[C@H](O)[C@H]2O)C2C1C[C@H](O)[C@@H]2C (stereo not given in full) | 0.44% |
| Cc1ccc(SC(CC(=O)c2ccc(C(C)(C)C)cc2)C(=O)O)cc1 (stereo not given) | -1.16% |
| Cc1ccc(CN(Cc2cccnc2)C(=S)Nc2cc(Cl)ccc2C)cc1 | 2.1% |
| CCc1ccc(-c2cc(C(=O)NN3CCN(C)CC3)c3ccccc3n2)cc1 | 30.5% |
| CCS(=O)(=O)N1Cc2ccccc2CC1C(=O)Nc1nc2ccc(F)cc2s1 (stereo not given) | -3.42% |
| Cn1c(SCC(=O)c2ccc(F)cc2)nnc1-c1ccccn1 | -0.55% |
| Cc1ccc(NC(=O)CSc2nn3c(=O)c(C)nnc3s2)cc1Cl | 72.8% (active) |
| CC(=O)Oc1ccc(C(=O)Nc2nccs2)cc1 | 1.87% |
| Clc1ccc(Cc2nnc(-c3cccs3)o2)cc1 | -4.17% |
| CCOc1cc(-c2cc(-c3ccc(OC)cc3)nc(N)c2C#N)ccc1O | 0.62% |
| COc1cccc(OC)c1C(=O)Nc1ccc2c(c1)n(C)c(=O)n2C | 1.94% |
| O=C(CCCCCn1c(=O)[nH]c2ccccc2c1=O)NCCc1c[nH]c2ccccc12 | 54.7% (active) |
| COc1ccc(N2CCN(S(=O)(=O)c3cc4c5c(c3)C(C)C(=O)N5CCC4)CC2)cc1 (stereo not given) | -1.29% |
| CCOC(=O)C1CCN(c2ncnc3c2oc2ccc(Br)cc23)CC1 | 66.9% (active) |
| Cc1cccc(NC(=O)c2cccnc2Cl)n1 | -1.7% |
| COc1ccc(/C=N/n2nnnc2N)cc1OC | 9.89% |
| O=S(=O)(Nc1ccc(O)c2ccccc12)c1ccc(OC(F)(F)F)cc1 | 33.7% |
| CCOC(=O)CN1C(=O)C(=O)c2cc(C)ccc21 | -0.46% |
| COc1ccc(C)cc1-n1nnnc1SCc1nc2ccccc2c(=O)[nH]1 | 24.9% |
| CC(C)[C@H](NC(=O)N1CC(=O)Nc2ccccc21)C(=O)N[C@@H](Cc1c[nH]c2ccccc12)C(=O)O | 10.6% |
| Brc1ccc(-c2csc(N/N=C/c3ccc4c(c3)OCO4)n2)cc1 | 58% (active) |
| Cc1cccc(C)c1NC(=O)CNC(=O)Cc1ccc(Br)cc1 | 5.24% |
| S=C1NC(c2ccccc2)=NCN1c1ccc(Br)cc1 | 1.57% |
